Compound activity (PubChem BioAssay)
M1 ag parental: counter-screen for M1 agonists: effect in parental CHO-K1 cells; Fluo-8 calcium fluorescence; scaled to maximal ATP response, vehicle zero; activation, % at 3 µM; hit rate 0.48% among 360,000; AID 602248, 2012; in the data active means activation above about 15%;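 further: untransfected CHO-K1 host cells lacking M1 receptor as counterscreen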
CHO-K1 Ca antag: counter-screen for M1 antagonists: effect in parental CHO-K1 cells. ATP-induced calcium, Fluo-8 fluorescence. inhibition, % at 3 µM. hit rate 0.6% among 360,000;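 active means inhibition above a per-plate cutoff, the plate's mean sample inhibition plus 3 SD, cut at about 24% in these data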;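 further: 0% = DMSO plus EC80 ATP and 100% = DMSO alone without ATP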
M1 antag: human M1 muscarinic receptor antagonists, primary screen, CHO-K1 cells, Fluo-8 calcium fluorescence, 1536-well; inhibition, % at 3 µM; CHO-K1 hM1, ACh EC80 antagonist; hit rate 1.3% among 360,000; Muscarinic acetylcholine receptor M1 (Homo sapiens), P11229;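 active means percent inhibition above its own plate's cutoff, namely the mean of that plate's compound wells plus 3 SD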;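 further: peak over basal fluorescence ratio during 140 s after agonist addition; 0% = ACh EC80 plus DMSO and 100% = DMSO alone without agonist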
M1 PAM: human M1 muscarinic receptor positive allosteric modulators, primary screen, CHO-K1 cells, Fluo-8 calcium fluorescence, 1536-well; hit rate 0.088% among 360,000; activation, % at 3 µM; CHO-K1 hM1, ACh EC20; 0% = ACh EC20, 100% = maximal ACh; in the data active means activation above about 19%, passing the limit was not always enough
M1 PAM parental: nonselective calcium activators in parental CHO-K1 cells, primary screen, counter-screen for M1 PAM project, cell-based, Fluo-8 calcium fluorescence, full deck, 1536-well; ATP EC20; 0% at ATP EC20, 100% at ATP max; activation, % at 3 µM; hit rate 0.02% among 360,000;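 active means activation above the run cutoff, the mean activation of all test compounds plus 3 SD, cut at about 40% in these data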;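 further: peak over basal fluorescence ratio in a 140 s read after ATP addition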
M1 ag: human M1 muscarinic receptor agonists, primary screen, Fluo-8 calcium fluorescence, CHO-K1 cells, HTS. Muscarinic acetylcholine receptor M1 (Homo sapiens), P11229. CHO-K1 hM1, agonist mode; 0% DMSO, 100% acetylcholine EC100. activation, % at 3 µM. hit rate 0.33% among 360,000. AID 588814, 2011;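 active means activation above the run's mean compound activation plus 3 SD, cut at about 16% in these data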;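 further: peak over basal fluorescence ratio within a 140 s kinetic read after compound addition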
* hit, by the source's call. Shown are actives, neighbours in structure and some others; about 2.4% of the full set was active somewhere.

SMILES	M1 ag parental	CHO-K1 Ca antag	M1 antag	M1 PAM	M1 PAM parental	M1 ag
COC(=O)CCn1c(C)cc(C(=O)COc2ccccc2C(N)=O)c1C	18*	4	16	-9	6	0
CCOCCCNC(=O)c1[nH]c(C)c(C(C)=O)c1C	0	24*	-11	3	-5	-1
CCOC(=O)C1CCN(CC(O)COc2ccc(S(=O)(=O)N3CCCC3)cc2[N+](=O)[O-])CC1 (stereo not given)	1	-8	40*	-24	4	-9
c1ccc(-c2ccc3c(c2)NCCN3)cc1	0	4	11	-2	5	-6
Cc1cc2c(c(=O)n1CC1CCCO1)C(c1ccc3c(c1)OCO3)C(C#N)=C(N)O2 (stereo not given)	0	-9	-8	9	20	-1
COc1ccc(C(C(=O)NC2CCCC2)N(Cc2ccccc2)C(=O)CNC(=O)c2ccco2)cc1 (stereo not given)	1	32*	10	1	-4	2
CC(OC(=O)CC1CC2CCC1C2)C(=O)Nc1ccc(N2CCOCC2)cc1 (stereo not given)	5	-22	-16	18	20	12
O=C(O)CCC(=O)N1c2ccccc2NC2=C(C(=O)CC(c3ccc(F)cc3)C2)C1c1ccc([N+](=O)[O-])o1 (stereo not given)	0	25*	8	-9	-18	-6
Brc1ccc2c(c1)OCCOCCOc1cc(Br)ccc1OCCOCCOCCO2	11	-10	39*	-21	12	-3
O=C(O)c1ccc2c(c1)SC1=NS(=O)(=O)CCN12	1	-15	-7	6	30	-4
COc1ccc(S(=O)(=O)N2CCOCC2)cc1NC(=O)c1ccc(Cl)cc1	0	12	29*	-10	-20	-2
Cc1cc(C)cc(C(O)c2ncc(-c3ccc(C(F)(F)F)cc3)[nH]2)c1 (stereo not given)	1	-21	-15	7	23	-3
Cc1nc2cc(OCc3cc(C(=O)NC(C)c4cnn(C)c4)no3)ccc2s1 (stereo not given)	3	-4	2	3	-8	-2
CCOC(=O)[C@@H]1[C@H]2COc3ccccc3[C@H]2N2C(=O)N(c3ccc(C(F)(F)F)cc3)C(=O)[C@]12C	5	-5	34*	-20	4	-2
CC1Cc2cc(S(=O)(=O)N3CCC(C(=O)N4CCN(c5ccccc5F)CC4)CC3)ccc2N1C(=O)C1CC1 (stereo not given)	10	29*	22	-7	-30	5
CCSc1nsc(NC(=O)Nc2ccccc2F)n1	14	6	22	-12	-7	4
CC(C)(CCO)Nc1ncnc2onc(-c3ccc(F)cc3)c12	2	-1	-14	11	11	-1
CC(CNC(=O)c1cc(COc2ccc3ncccc3c2)on1)c1ccccc1 (stereo not given)	17*	18	43*	-14	-6	2
CN1/C(=C/c2cccc[n+]2CCO)Sc2ccccc21	1	-7	-18	8	9	-8
O=C(NCCc1cccs1)Nc1ccc2nc([C@@H]3O[C@H](CO)[C@@H](O)[C@H]3O)[nH]c2c1	0	-9	-21	13	22	-1
O=C(O)[C@H](Cc1ccccc1)NC(=O)N1CCN(c2ccccc2)CC1	0	5	-11	9	4	-2
C/C(CC(=O)Nc1ccccc1F)=N\NC(=O)Cc1ccc(Cl)cc1	-1	18	1	3	-8	-10
CSc1ccc(C(=O)C2CCCN(Cc3ccc(N4CCNC4=O)cc3)C2)cc1 (stereo not given)	10	7	97*	-28	13	-11
FC(F)(F)c1nnc(Nc2ccc(Cl)cc2)s1	11	-2	6	-8	0	3
NC(=O)c1ccc[n+](CCC[n+]2cccc(C(N)=O)c2)c1	0	-16	-7	8	15	-3
CCN1/C(=C/C(C)=O)Sc2ccc(OC)cc21	0	-18	-1	6	8	-3
